Data on 6 compounds can be found in PubChem BioAssay AID1347046 (National Center for Advancing Translational Sciences (NCATS), 2019).

About 940 (67%) of roughly 1,400 compounds were called active. Not shown: some 27% with an inconclusive outcome. Calls come from the whole dose curve. So high a share suggests a set chosen from earlier hits. The list is a sample of the results.
Potency is the fitted concentration of half-maximal effect.

The target of this test is Atrial natriuretic peptide receptor 2 (Homo sapiens) (UniProt P20594). Put plainly: Natriuretic polypeptide receptor (hNpr2) antagonism - Subtype selectivity assay. Note: nearly all actives have a fitted effect of over 70% in size. As to conditions: HEK293 hNpr2 GloSensor cGMP luminescence, CNP-stimulated. The protocol: F. Fan, B. F. Binkowski, B. L. Butler, P. F. Stecha, M. K. Lewis, K. V. Wood, Novel genetically encoded biosensors using firefly luciferase. ACS Chem Biol 3, 346-351 (2008).
Chain of Atrial natriuretic peptide receptor 2 (Homo sapiens) (P20594 whole entry, looked up): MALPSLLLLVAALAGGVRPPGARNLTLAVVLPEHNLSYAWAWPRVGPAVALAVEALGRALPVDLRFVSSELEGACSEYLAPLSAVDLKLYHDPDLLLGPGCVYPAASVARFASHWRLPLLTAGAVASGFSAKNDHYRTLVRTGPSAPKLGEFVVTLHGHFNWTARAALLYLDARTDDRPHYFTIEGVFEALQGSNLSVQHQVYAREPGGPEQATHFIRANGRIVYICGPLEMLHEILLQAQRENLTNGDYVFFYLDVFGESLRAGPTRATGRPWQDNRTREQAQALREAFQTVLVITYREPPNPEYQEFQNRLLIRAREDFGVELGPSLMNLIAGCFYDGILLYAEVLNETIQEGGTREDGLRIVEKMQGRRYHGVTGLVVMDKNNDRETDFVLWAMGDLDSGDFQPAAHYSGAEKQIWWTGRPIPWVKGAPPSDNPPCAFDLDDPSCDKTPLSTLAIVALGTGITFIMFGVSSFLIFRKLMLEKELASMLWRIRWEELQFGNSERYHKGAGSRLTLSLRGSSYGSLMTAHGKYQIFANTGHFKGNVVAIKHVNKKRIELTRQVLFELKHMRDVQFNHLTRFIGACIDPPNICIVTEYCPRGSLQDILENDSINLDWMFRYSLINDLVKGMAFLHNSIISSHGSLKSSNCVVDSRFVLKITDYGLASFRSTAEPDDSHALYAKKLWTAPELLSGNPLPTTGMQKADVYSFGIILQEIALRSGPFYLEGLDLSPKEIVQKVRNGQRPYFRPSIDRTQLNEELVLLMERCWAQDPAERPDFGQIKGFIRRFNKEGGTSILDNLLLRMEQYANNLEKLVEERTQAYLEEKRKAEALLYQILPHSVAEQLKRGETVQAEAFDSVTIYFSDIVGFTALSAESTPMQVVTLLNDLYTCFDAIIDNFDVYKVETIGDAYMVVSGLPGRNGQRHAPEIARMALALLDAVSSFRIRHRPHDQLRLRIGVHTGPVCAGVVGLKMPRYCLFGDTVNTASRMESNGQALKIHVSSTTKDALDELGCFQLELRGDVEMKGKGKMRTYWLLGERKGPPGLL
PROTOCOL TABLE (as described by Inglese J, Shamu CE and Guy RK. 2007) SEQUENCE No. (e.g., 1, 2, 3, etc.); PARAMETER (e.g., Cells, Incubation, Reagent, etc.); VALUE and DESCRIPTION. 1. Cells. Seed 1500 HEK293 cGMP-sensor cells expressing hNpr2 per well in 4uL into Greiner 1536-well white/solid bottom high base, TC plates. 2. Incubation. Incubate plated cells at 37C in 5% CO2, 95% RH overnight. 3. Reagent. Add 1uL per well GloSensor reagent from Promega (2% final concentration) or CO2 independent media vehicle control to respective columns of Greiner 1536-well plates. 4. Incubation. Incubate plated cells at ambient temperature for 2 h., protect from light. 5. Compounds. Library compounds and DMSO vehicle control added at 23nL per well, transferred by Pin Tool. 6. Incubation. Incubate plated cells for 30 min. at ambient temperature, protect from light. 7. Detector. GloSensor baseline pre-read luminescence measured using CCD-based camera (Viewlux). 8. Compound. Add 1uL of hNppC peptide to 1 nM final concentration to stimulate hNpr2 or CO2 independent media as vehicle control. 9. Incubation. Incubate treated cells at ambient temperature for 20 min., protect from light. 10. Detector. GloSensor post-hNppC luminescence measured using CCD-based camera (Viewlux). NOTES (numbers refer to Sequence numbers above) 1. HEK293 cells expressing hNpr2 and GIP/pGS-40F were grown to 85-95% confluence (48-72 h) in T175 culture flasks (CO2 independent media supplemented with 10% FBS, 1% Pen/Strep antibiotics, and 1 ug/mL puromycin). Trypsinize and harvest cells from T175 culture flasks and filter through 40 um cell strainer. Cells counted with Invitrogen Countess (30,000,000 - 50,000,000 cells/flask). Cells diluted to a final concentration of 375 cells/uL in CO2 independent media and a Millipore multidrop used to dispense 1500 cells per well (4uL/well) into 13 1536-well Greiner White/Solid bottom, high base tissue-culture treated (TC) plates and one Aurora 1536-well Black/Clear bottom, low base, TC plate (for visual inspection of cell health throughout the duration of the assay). 2. Cells incubated for 24 h. at 37C in 95% RH incubator with metal lid having gas-exchange holes. 3. Prepare GloSensor Reagent (Promega): Reconstitute GloSensor luciferase substrate by adding 8.2mL Hepes buffer to 250mg substrate, mix well, protect from light and stored at -80C. Prepare a fresh 12% GloSensor solution in CO2 independent supplemented plating media (see above). Mix well and store at ambient temperature, protected from light. 1uL 12% GloSensor Luciferase Reagent added (2% final concentration) to respective columns of 13 x 1536-well Greiner plate with BioRaptr, 1uL CO2 independent plating media added to respective columns as vehicle control with BioRaptr. 4. Cells incubated for 2 h. at ambient temperature, protected from light with metal lid having gas-exchange holes. 5. 23nL of library compounds or DMSO vehicle control transferred to 13 Greiner white/solid bottom high base, TC plates in 11 interplate 1:3 titrations (see Yasgar, A. et al. 2008) with Pintool. 6. Cells incubated for 30-50 min. at ambient temperature protected from light with metal lid having gas-exchange holes. 7. Read cellular baseline GloSensor luminescence in presence of test library compounds on the ViewLux [Exposure = 10 s.; Gain = High; Speed = Slow; and Binning = 2X.] 8. hNppC peptide agonist solution prepared at 1 mM (in H2O) stock concentration. From this a working dilution was prepared at 6 nM in CO2 Independent media. 1uL of 6 nM hNppC agonist (1 nM final concentration) or CO2 Independent media vehicle control dispensed into respective columns of 13 x Greiner 1536-well white/solid bottom, tissue culture plates with BioRaptr. 9. Cells incubated for 20 min. at ambient temperature, protected from light with metal lid having gas-exchange holes. 10. […]
On to `CCC(CC)c1cc([C@H]2CN3CC[C@H]2C[C@@H]3CNS(=O)(=O)Cc2ccccc2)nc(-c2ccncc2)n1`, for which the Potency is 21.7 µM (active).

As to `COc1cc2c(cc1Oc1cccc(N(C)C)c1)NC(=O)C21CCN(Cc2ccccn2)CC1`, the Potency is 21.7 µM (active).

`COc1cc2c(cc1Oc1cccc(N(C)C)c1)NC(=O)C21CCN(c2cnccn2)CC1`: the Potency was 19.3 µM (active).

Regarding `CCC(CC)c1cc([C@H]2CN3CC[C@H]2C[C@@H]3CNC(=O)NCc2ccccc2)nc(-c2ccncc2)n1`, the Potency is 12.2 µM (active).

Take `COc1cc2c(cc1Oc1cccc(N(C)C)c1)NC(=O)C21CCN(CCC(C)C)CC1`: the Potency is 28 µM (active).

For the compound `COc1cc2c(cc1OCc1ccncc1)NC(=O)C21CCN(c2ncc(F)cn2)CC1`, the Potency is 39.6 µM (active).
